Results reported in PubChem BioAssay.
The source made the active and inactive calls. Unless noted, no rule for the calls is given here.

Key:
[1] = HepG2 liver cancer cell viability effects, profiling panel, resazurin fluorescence, 24 h, PK04 Diversity Set (AID 1172); conditions: higher = more signal
[2] = basal S. cerevisiae growth modulation, no modifier, primary screen, OD600, strain BY4716, 24 h, basal condition (AID 1173); conditions: OD600, 24 h, higher = more signal, called active from +8 up or from −8 down
[3] = MM1S myeloma cell viability, profiling panel, resazurin fluorescence, basal, 24 h, PK04 Diversity Set (AID 1174); conditions: higher = more signal, called active from +8 up or from −8 down;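 also: MM1S multiple myeloma cell line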
[4] = molecular target: Dihydroorotate dehydrogenase (quinone), mitochondrial (Plasmodium falciparum (isolate 3D7)) (UniProt Q08210); assay: PfDHODH enzyme inhibitors, primary screen, biochemical, C-terminal His tag, absorbance 600 nm (AID 1175); conditions: DCIP absorbance 600 nm, higher = more signal, called active from +8 up or from −8 down;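 also: recombinant parasite enzyme with a five histidine tag at its C terminus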
[5] = P. aeruginosa biofilm formation inhibitors, primary screen, strain PAO1, LB-PBS medium, absorbance 600 nm (AID 1176); conditions: P. aeruginosa PAO1 growth/biofilm, A600, 12 h; higher = more signal
[6] = S. cerevisiae RM11-1a growth modifiers, primary screen, strain RM11-1a, OD600, basal, 24 h (AID 1177); conditions: OD600, 24 h, higher = more signal, called active from +8 up or from −8 down;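 also: cultures grown under basal conditions with no added stressor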
[7] = E. coli acrAB mutant growth effects, primary screen, E. coli filamentation inducers, strain DRC39, OD650, 24 h (AID 1178); conditions: higher = more signal, called active from +8 up or from −8 down;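 also: growth measured as culture turbidity by optical density at 650 nm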
[8] = E. coli acrAB mutant growth effects, primary screen, E. coli filamentation inducers, strain DRC39, OD650, 48 h (AID 1179);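 also: screen aims at cell division blockers that make cells filament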; conditions: E. coli DRC39 delta-acrAB growth, higher = more signal, called active from +8 up or from −8 down
[9] = RPMI8226 myeloma cell viability, profiling panel, resazurin fluorescence, basal, 24 h, PK04 Diversity Set (AID 1180); conditions: higher = more signal;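 also: RPMI8826 multiple myeloma cell line at 5000 cells per well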
[10] = molecular target: E3 ubiquitin-protein ligase XIAP (Homo sapiens) (UniProt P98170); assay: XIAP binders, primary screen, biophysical, small-molecule microarray, fluorescence 635 nm (AID 1181); conditions: small-molecule microarray binding, higher = more signal;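 also: score merges 667 nm emission and signal to noise over triplicate slides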
[11] = test system: XIP peptide (Xip251-270) binding; assay: small-molecule binders of XIP peptide, primary screen, biochemical, small-molecule microarray, fluorescence 635/667 nm, 0.1 µg/mL protein (AID 1182); conditions: fluorescent protein binding, 635 nm, higher = more signal, called active from +8 up or from −8 down
[12] = test system: XIP peptide (Xip251-270); assay: small-molecule binders of XIP peptide, primary screen, biochemical, small-molecule microarray, fluorescence 635/667 nm, 0.5 µg/mL protein (AID 1183); conditions: small-molecule microarray binding, fluorescence 635 nm; higher = more signal
[13] = Plasmodium falciparum growth inhibition, primary screen, strain 3D7, DAPI fluorescence, 100 nL (AID 1184);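 also: parasites grown inside human red blood cells in medium with human serum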; conditions: P. falciparum 3D7 growth, 3 d, higher = more signal
[14] = molecular target: Homeobox protein Hox-A13 (Mus musculus) (UniProt Q62424); assay: inhibitors of HoxA13-DNA binding, primary screen, biochemical, fluorescence polarization, labeled oligonucleotide (AID 1185); conditions: 15 min, higher = more signal, called active from +8 up or from −8 down
[15] = inhibitors of hydroxyurea-induced Chk1 phosphorylation, primary screen, imaging, HeLa, phospho-Chk1 antibody, percent positive cells (AID 1186); conditions: hydroxyurea-induced phospho-Chk1 immunofluorescence imaging, higher = more signal
[16] = inhibitors of hydroxyurea-induced Chk1 phosphorylation, primary screen, imaging, HeLa, phospho-Chk1 nuclear intensity (AID 1187); conditions: hydroxyurea-induced phospho-Chk1 immunofluorescence imaging, higher = more signal

Sequence of Dihydroorotate dehydrogenase (quinone), mitochondrial (Plasmodium falciparum (isolate 3D7)) (Q08210 whole entry, looked up): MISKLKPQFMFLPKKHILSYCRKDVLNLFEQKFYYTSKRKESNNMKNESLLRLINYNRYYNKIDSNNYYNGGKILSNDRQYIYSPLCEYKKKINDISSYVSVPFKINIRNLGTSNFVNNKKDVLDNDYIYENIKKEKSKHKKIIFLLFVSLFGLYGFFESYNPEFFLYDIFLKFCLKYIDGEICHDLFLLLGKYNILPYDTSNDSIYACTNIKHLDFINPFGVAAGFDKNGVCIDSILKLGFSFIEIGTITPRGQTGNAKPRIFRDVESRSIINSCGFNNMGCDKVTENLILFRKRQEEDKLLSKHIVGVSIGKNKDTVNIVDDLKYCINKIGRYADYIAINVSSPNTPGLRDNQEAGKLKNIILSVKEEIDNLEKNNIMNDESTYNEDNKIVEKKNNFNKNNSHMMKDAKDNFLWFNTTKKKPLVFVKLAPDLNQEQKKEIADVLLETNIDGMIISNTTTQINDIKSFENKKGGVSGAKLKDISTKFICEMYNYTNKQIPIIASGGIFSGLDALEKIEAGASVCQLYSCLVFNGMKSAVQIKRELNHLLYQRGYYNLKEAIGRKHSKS
Sequence of E3 ubiquitin-protein ligase XIAP (Homo sapiens) (P98170 whole entry, looked up): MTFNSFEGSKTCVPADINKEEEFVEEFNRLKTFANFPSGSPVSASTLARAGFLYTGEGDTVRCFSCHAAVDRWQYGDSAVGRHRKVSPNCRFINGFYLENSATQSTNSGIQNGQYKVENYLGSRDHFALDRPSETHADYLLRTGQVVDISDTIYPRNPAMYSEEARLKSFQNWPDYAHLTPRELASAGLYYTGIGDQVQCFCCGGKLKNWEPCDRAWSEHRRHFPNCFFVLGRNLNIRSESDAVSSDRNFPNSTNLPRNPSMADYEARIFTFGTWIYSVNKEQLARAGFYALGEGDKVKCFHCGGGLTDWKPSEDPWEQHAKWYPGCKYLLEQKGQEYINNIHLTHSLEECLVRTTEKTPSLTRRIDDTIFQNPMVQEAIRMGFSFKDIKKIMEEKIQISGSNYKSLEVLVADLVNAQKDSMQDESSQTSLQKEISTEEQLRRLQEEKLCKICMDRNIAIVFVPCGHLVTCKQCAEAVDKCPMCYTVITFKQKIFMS
Sequence of Homeobox protein Hox-A13 (Mus musculus) (Q62424 whole entry, looked up): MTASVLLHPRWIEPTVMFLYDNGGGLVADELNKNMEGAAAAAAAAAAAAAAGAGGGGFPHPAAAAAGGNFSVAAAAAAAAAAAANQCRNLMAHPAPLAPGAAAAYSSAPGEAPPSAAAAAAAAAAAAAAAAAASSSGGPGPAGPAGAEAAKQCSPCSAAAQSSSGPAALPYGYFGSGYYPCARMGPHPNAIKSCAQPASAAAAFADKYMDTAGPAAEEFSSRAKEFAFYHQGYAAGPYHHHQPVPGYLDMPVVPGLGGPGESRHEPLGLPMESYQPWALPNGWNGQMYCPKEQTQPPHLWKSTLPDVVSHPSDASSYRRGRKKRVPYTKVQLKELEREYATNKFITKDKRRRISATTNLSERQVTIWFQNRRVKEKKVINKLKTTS

Cc1ccc(S[C@]2(C(=O)NCCCN(C)C)CC(=O)N(C3CCCCC3)[C@@H]2c2ccc(CO)cc2)cc1
z-score [1]: -0.0347 | z-score [2]: 0.0406 (inactive) | z-score [3]: 0.118 (inactive) | composite z-score [4]: 0.193 (inactive) | z-score [5]: 0.236 (inactive) | z-score [6]: 1.21 (inactive) | z-score [7]: 0.425 (inactive) | z-score [8]: 0.509 (inactive) | z-score [9]: -0.0763 | composite z-score [10]: -0.0374 | composite z-score [11]: 0.332 (inactive) | composite z-score [12]: 0.0388 | z-score [13]: -1.54 | z-score [14]: -1.9 (inactive) | z-score [15]: 0.487 (inactive) | z-score [16]: 0.866 (inactive)

CCCC[C@@H]1C[C@H]1[C@@H](NC(=O)c1ccccc1)c1ccc(C(F)(F)F)cc1
z-score [1]: 1.09 | z-score [2]: 0.628 (inactive) | z-score [3]: 0.142 (inactive) | composite z-score [4]: 0.573 (inactive) | z-score [5]: 0.479 (inactive) | z-score [6]: 0.176 (inactive) | z-score [7]: 0.1 (inactive) | z-score [8]: 0.155 (inactive) | z-score [9]: 0.329 | composite z-score [10]: -0.369 | composite z-score [11]: 2.28 (inactive) | composite z-score [12]: -1.51 | z-score [13]: 0.011 | z-score [14]: 0.0892 (inactive) | z-score [15]: -0.27 (inactive) | z-score [16]: -0.226 (inactive)

COc1ccc(CN(C2=CC[C@@]3(C(N)=O)C(=O)C(Cl)=C(Cl)C(=O)[C@@]3(C#N)C2)S(=O)(=O)c2ccc(Br)cc2)cc1
z-score [1]: -0.275 | z-score [2]: -1.2 (inactive) | z-score [3]: -2.88 (inactive) | composite z-score [4]: -4.12 (inactive) | z-score [5]: 0.481 (inactive) | z-score [6]: -0.96 (inactive) | z-score [7]: 0.506 (inactive) | z-score [8]: 0.575 (inactive) | z-score [9]: -1.18 | composite z-score [10]: 0.0937 | composite z-score [11]: 0.68 (inactive) | composite z-score [12]: 0.923 | z-score [13]: 0.435 | z-score [14]: -6.44 (inactive) | z-score [15]: -0.207 (inactive) | z-score [16]: -0.179 (inactive)

C=CCC(OC(C)=O)[C@@H]1[C@@H](N(Cc2cc3ccccc3o2)C(=O)c2ccc(-c3ccccc3)cc2)c2cc(OCCCO)ccc2N1C(=O)c1ccc2ccccc2c1 (some centres undefined)
z-score [1]: -0.98 | z-score [2]: 1.9 (inactive) | z-score [3]: 0.198 (inactive) | composite z-score [4]: 0.396 (inactive) | z-score [5]: 0.857 (inactive) | z-score [6]: 0.454 (inactive) | z-score [7]: -0.413 (inactive) | z-score [8]: -0.787 (inactive) | z-score [9]: -0.158 | composite z-score [10]: -0.135 | composite z-score [11]: -0.252 (inactive) | composite z-score [12]: -0.273 | z-score [13]: -1.41 | z-score [14]: -0.926 (inactive) | z-score [15]: 0.347 (inactive) | z-score [16]: 0.433 (inactive)
